Shown are actives, neighbours in structure and some others; about 9.5% of the full set was active somewhere.
Pf growth 96h = Primary qHTS for delayed death inhibitors of the malarial parasite plastid, 96 hour incubation. P. falciparum luciferase reporter growth, 96 h. Potency, µM (titrated, usually from 28.7 µM), for the others: top-dose activity change, negative = inhibition, hits mostly inhibitors. 320,000 tested, 6.9% active; active = well fitted inhibition curve with a large enough effect; inconclusive = small, poorly fitted or top-dose-only effect, or another doubt; inactive = no such curve, though single readings can be large or run the other way; note: % is set by controls: 0 for no effect and ±100 for the full control effect
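Erythrocytes infected with luciferase-expressing P. falciparum were dispensed at 2% hematocrit and 0.05% parasitemia (final), then incubated with compounds 96 hours at 37 C in 5% CO2. Luminescence after detection reagent addition reported growth.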
SARS PLpro yeast = qHTS of Yeast-based Assay for SARS-CoV PLP; Potency, µM (titrated, usually from 32.9 µM), for inactives: at the top dose activity, positive = growth rescue, hits mostly activators; AID 485353, 2010; S. cerevisiae expressing SARS-CoV PLpro, growth rescue; 330,000 tested, 0.19% active; note: 0% is about no effect; nearly all actives have a fitted effect of over 55% in size
NS1 inh = qHTS Assay for Inhibitors of Influenza NS1 Protein Function | Potency, µM (series often up to 46.1 µM), for inactives: top-dose activity, positive = more growth | 270,000 tested, 0.4% active | AID 2326, 2010; note: actives are rising curves; nearly all actives have a fitted effect of over 50% in size
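Recovery from NS1-induced slow growth read by OD600 in budding yeast switched to galactose assay medium (pH 6.0, -URA) at 1:100 dilution. Compound 23 nl per well; the matching strain lacking NS1 serves as control.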
RE007 growth inh = qHTS Assay for Inhibitors of the HIV-1 protein Vpr; Potency, µM (titrated, usually from 92.2 µM), inactives show top-dose activity change, negative = less growth, actives largely listed as inhibitors; S. pombe RE007 Vpr strain, BacTiter-Glo ATP luminescence, 24 h; 360,000 tested, 0.21% active; active = well fitted falling curve with a large enough effect; inconclusive = small, poorly fitted or top-dose-only effect; inactive = no such curve, though single readings can be large or run the other way; note: % is set by controls: 0 for no effect and ±100 for the full control effect; nearly all actives have a fitted effect of over 50% in size
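Fission yeast strain RE007, carrying one chromosomally integrated HIV-1 vpr copy, was seeded at OD 0.01 in PMG+AL medium with 23 nL pinned compound. After 24 h at 30 °C and 99% humidity, viability was read by BacTiter-Glo luminescence.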
Pf growth 48h = Primary qHTS for delayed death inhibitors of the malarial parasite plastid, 48 hour incubation; Potency, µM (titrated, usually from 28.7 µM), for inactives: at the top dose activity change, negative = inhibition, most hits filed as inhibitors; P. falciparum luciferase growth in erythrocytes, 48 h; 310,000 tested, 5.9% active; active = well fitted inhibition curve with a large enough effect; inconclusive = small, poorly fitted or top-dose-only effect, or another doubt; inactive = no such curve, though single readings can be large or run the other way; note: % is set by controls: 0 for no effect and ±100 for the full control effect
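Compounds are pin-transferred into medium, infected erythrocytes (2% hematocrit, 0.1% parasitemia final) are added, and plates sit one parasite generation at 37 C in 5% CO2. Detection reagent is then added and luminescence measured.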
* = called active by the depositor; ? = inconclusive; nt = not tested or not shown; [ ] = another dose, or the depositor's remark. Unless noted, calls come from the whole dose curve. Potency is the fitted concentration of half-maximal effect.

SMILES	Pf growth 96h	SARS PLpro yeast	NS1 inh	RE007 growth inh	Pf growth 48h
Cc1ccc(Cl)cc1N1CCN(C(=O)CCCn2c(=O)c3cccn3c3cccnc32)CC1	?	?	-2%	-3%	?
O=C(CCC(=O)c1ccc(Oc2ccccc2)cc1)Nc1cccc(Cl)c1	5.9µM*	20%	-1%	8%	10%
COc1ccc(NC(=O)C(=O)NCC2CCCN2S(=O)(=O)c2cc(C)ccc2C)cc1 (stereo unspecified)	?	-1%	nt	-27%	?
CSCc1ccc(C(=O)NC(C)c2cnn(-c3ccccn3)c2C)o1 (stereo unspecified)	?	1%	-8%	-7%	-16%
CC1=C(C(=O)Nc2ccc(F)cc2)C(c2cccc(C)c2)n2nc(CCCO)nc2N1 (stereo unspecified)	6.6µM*	2%	-4%	-4%	-3%
COc1ccc(-c2cc(C(=O)Nc3c(C)nn(Cc4ccccc4Cl)c3C)no2)cc1OC	30%	4%	-3%	6%	?
O=C(Nc1ncn[nH]1)c1cccc(F)c1	1.5µM*	-2%	nt	3%	38%
COCCn1c(SC(C)C(=O)Nc2ccc3c(c2)OCCO3)nc2ccccc2c1=O (stereo unspecified)	13µM*	6%	-4%	10%	?
CC(=O)c1ccc(NC(=O)C(C)OC(=O)C2CCN(c3ccc(C(F)(F)F)cn3)CC2)cc1 (stereo unspecified)	-4%	-5%	nt	-3%	?
CC(=O)c1sc(NC(=O)C2CCN(c3ncnc4sc(C)c(C)c34)CC2)nc1-c1ccccc1	?	nt	nt	-1%	9.3µM*
CCOC(=O)NC(O)C(=O)c1cccs1 (stereo unspecified)	5.2µM*	-9%	0%	-7%	8%
CCn1c(SCC(=O)NC2CC2)nnc1-c1ccc(C)cc1	3%	-3%	14%	-2%	15%
CN(Cc1ccc(Cl)s1)C(=O)CCl	1.5µM*	-4%	nt	2%	9.3µM*
CCCC(=O)Nc1cc(C)c2c(=O)oc3ccccc3c2n1	28%	-3%	-18%	-10%	-1%
CCOC(=O)C1(CCOc2ccccc2)CCN(Cc2ccc(O)c(OCC)c2)CC1	-24%	-4%	1%	-15%	15µM*
COc1ccc(CN(C)C(=O)/C=C/c2ccc(S(=O)(=O)N3CCOCC3)cc2)cc1F	?	2%	nt	-10%	12µM*
C[C@H]1CN([C@@H](C)CO)S(=O)(=O)c2ccc(Br)cc2O[C@@H]1CN(C)C(=O)C1CCOCC1	nt	nt	nt	4%	nt
N#Cc1ccc2[nH]c(CO)c(-c3ccccc3)c2c1	21%	-9%	-4%	15%	30%
Cc1ccc(NC(=O)COC(=O)c2ccccc2F)cc1S(=O)(=O)N1CCCCC1	71%	-1%	nt	28%	-1%
Cc1c(-n2cc(C(=O)c3cc(Cl)ccc3O)cc(C#N)c2=O)c(=O)n(-c2ccccc2)n1C	0%	-1%	3%	0%	0%
COc1ccc(C2/C=C\CN(C(=O)c3ccc(C)cc3)[C@H](Cc3ccccc3)C(=O)N2Cc2ccc(F)cc2)cc1 (stereo partly specified)	4.1µM*	-3%	-8%	9%	4.1µM*
Nc1c(C(=O)NC2CCCC2)c2nc3ccccc3nc2n1N	295%	-2%	-9%	1%	-1%
COc1ccc(S(=O)(=O)n2ccc(-c3ccc(OCCN(C)c4ccccn4)cc3)n2)cc1	10µM*	-6%	21%	-18%	4.7µM*
CC(C)Oc1cccc(C(=O)NC(=S)Nc2ccc(N3CCN(C)CC3)cc2)c1	12µM*	-1%	6%	10%	13µM*
COc1ccc(NC(=O)CSc2nnc(NC(=O)C3CCC3)s2)c(OC)c1	?	1%	28%	3%	1%
SMILES	Pf growth 96h	SARS PLpro yeast	NS1 inh	RE007 growth inh	Pf growth 48h
COc1cc2c(cc1OC)CN(C(=O)c1cc(S(=O)(=O)N3CCOCC3)c(Cl)cc1Cl)CC2	5.2µM*	0%	4%	8%	?
COc1cc(/C=C2\COC/C(=C\c3ccc(O)c(OC)c3)C2=O)ccc1O	?	-1%	-9%	44%	10µM*
COc1cc(C2C(C#N)=C(N)Oc3c2ccc2ccccc32)ccc1OCC(=O)Nc1ccc(C)cc1 (stereo unspecified)	0%	6%	?	5%	10µM*
COC(=O)[C@@]1(C(C)C)N=C(c2cc(OC)c(OC)c(OC)c2)[C@]2(O1)C(=O)N(C)c1ccc(Cl)cc12	nt	nt	nt	27%	nt
Cn1c(NCc2ccco2)nc2c1c(=O)n(Cc1ccc(Cl)cc1Cl)c(=O)n2C	nt	-11%	-1%	7%	-24%
COC(=O)C1CN(S(=O)(=O)c2cc(OC)ccc2OC)CCS1 (stereo unspecified)	0%	14%	-1%	3%	0%
COc1cc(NC(=O)c2cccs2)c(C(=O)OCC(=O)c2cc(C)n(-c3ccccc3)c2C)cc1OC	?	5%	-2%	-2%	?
CCc1nnc(N/N=C/c2ccccc2F)n1N	-22%	-2%	nt	-11%	28%
O=C1CSC(c2ccccc2[N+](=O)[O-])N1c1cccc(F)c1 (stereo unspecified)	2.3µM*	0%	nt	3%	-8%
CCCN1CCN(C(=O)CCCn2c(C)c3cnn(-c4ccccc4)c(=O)c3c2C)CC1	?	-8%	2%	0%	nt
CCN1CCc2c(sc(NC(=O)c3ccc(S(=O)(=O)N(C)CC4CCCO4)cc3)c2C(N)=O)C1 (stereo unspecified)	10µM*	5%	-6%	-11%	?
O=C(CCCn1nnnc1CN1CCOCC1)N1CCN(c2ccccc2F)CC1	21%	?	3%	-29%	12%
CCOC(=S)SCC(=O)Nc1nc(-c2ccc(Br)cc2)cs1	3.3µM*	21%	-3%	21%	-95%
CCOC(=O)C1CCN(C(=O)COc2ccc(N(C)S(=O)(=O)c3cccs3)cc2)CC1	-18%	-3%	-15%	-1%	-1%
O=C(N/N=C/c1ccc[nH]1)c1sc2ccccc2c1Cl	6.6µM*	-18%	-113%	7%	?
NC(Cc1ccc(C(F)(F)F)cc1)c1csc(Nc2ccc(S(N)(=O)=O)cc2)n1 (stereo unspecified)	nt	nt	nt	-18%[18.4 µM]	nt
CCOCCn1c(N2CCCC2)nc2c1c(=O)[nH]c(=O)n2C	?	-6%	-21%	-1%	42%
O=C(C[n+]1cc(-c2ccc(Cl)cc2)n2c1CCC2)N1c2ccccc2Sc2ccccc21	?	2%	-2%	5%	1.7µM*
CNc1c([N+](=O)[O-])cnn1-c1ccccn1	4%	2%	1%	2%	4%
Cc1nc(-c2ccccn2)nc(N2CCOCC2)c1Cl	2.3µM*	2%	7%	-2%	?
Cc1ccc(C(=O)NC2CCN(S(=O)(=O)c3ccccc3F)CC2)cc1	13µM*	-4%	10%	33%	-6%
CCOc1ccc(CCNC(=O)COC(=O)c2cc([N+](=O)[O-])ccc2N2CCOCC2)cc1OCC	9.3µM*	1%	7%	-3%	?
CCN1CCN(C2=C(NS(=O)(=O)c3ccc(NC(C)=O)cc3)C(=O)c3ccccc3C2=O)CC1	10µM*	-2%	-10%	-17%	?
O=C(NC1CCCCC1)C(c1ccc2ncccc2c1)N(Cc1ccccc1)C(=O)c1cccs1 (stereo unspecified)	?	-7%	16%	-1%	10µM*
CCc1nccn1CCC(=O)NC1CCCc2c1cnn2-c1ccc(F)cc1F (stereo unspecified)	-3%	-2%	8%	0%	4%
O=C(c1ccc(S(=O)(=O)N2CCOCC2)cc1)N1CCN(c2ccc(F)cc2)CC1	nt	0%	-7%	6%	-1%

Screens from PubChem.
